Laboratory results from PubChem BioAssay (NCI).
Compounds without any hit were thinned out: in the full panel of roughly 79,000, 15% have a hit. Calls of active or inactive are those of the source. Rule as the data show it: active = growth inhibition above about 70%; inactive = the rest.

How the values were obtained:
[1] = NCI Yeast Anticancer Drug Screen. Data for the rad50 strain (AID 155);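 also: 0% = growth of vehicle-only cultures of the same strain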; conditions: S. cerevisiae rad50 strain growth inhibition; at 50.0 µM; stronger effect = higher value
Outline: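 Readout: growth inhibition relative to vehicle-treated cultures. Compound exposure was carried out in a genetically defined yeast strain deficient in DNA damage repair.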

[2] = NCI Yeast Anticancer Drug Screen. Data for the mec2-1 strain (AID 157); conditions: S. cerevisiae mec2-1 strain, at 50.0 µM, stronger effect = higher value
Outline: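 Readout is yeast growth inhibition, normalised to vehicle-treated controls, in the mec2-1 strain exposed to compound.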

[3] = NCI Yeast Anticancer Drug Screen. Data for the sgs1 mgt1 strain (AID 161);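 also: 0% = growth of cultures given vehicle only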; conditions: S. cerevisiae sgs1 mgt1 strain, at 50.0 µM, stronger effect = higher value
Outline: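 Percent growth inhibition was derived by comparing compound-exposed mutant yeast with vehicle-exposed cultures. The strain carries alterations in DNA damage repair.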

[4] = NCI Yeast Anticancer Drug Screen. Data for the cln2 rad14 strain (AID 165);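 also: 0% = growth equal to vehicle treated cultures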; conditions: S. cerevisiae cln2 rad14 strain, at 50.0 µM, stronger effect = higher value
Outline: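 Relative to vehicle controls, growth inhibition of compound-treated cln2 rad14 yeast was recorded.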

[5] = NCI Yeast Anticancer Drug Screen. Data for the bub3 strain (AID 167); conditions: S. cerevisiae bub3 mutant strain, at 50.0 µM, stronger effect = higher value
Outline: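 Readout: yeast growth inhibition, expressed relative to vehicle-only wells. The test organism is a mutant strain from a panel with lesions in DNA repair or checkpoint genes.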

[6] = NCI Yeast Anticancer Drug Screen. Data for the mlh1 rad18 strain (AID 175); conditions: S. cerevisiae mlh1 rad18 strain growth inhibition; at 50.0 µM; stronger effect = higher value
Outline: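 Test agents were incubated with a yeast strain of defined genotype (DNA damage repair defect). Inhibition of growth was derived by comparison with vehicle-exposed cultures.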

Measured: growth inhibition

COc1ccc(S(=O)(=O)F)cc1N
inactive: [1] -18.6% | [2] -32.5% | [3] -21.6% | [4] 4.35% | [5] -14.3% | [6] -22.4%

ClCc1ccc(Cl)c(Cl)c1
inactive: [1] 16.1% | [2] 3.8% | [3] -3.05% | [4] 10.4% | [5] 1.5% | [6] -20.4%

CC([NH-])C[NH-].CC([NH-])C[NH-].[Cl-].[Cl-].[Co+3].[O-][Cl+3]([O-])([O-])O (stereo unspecified)
inactive: [1] 37.5% | [2] 12.6% | [3] 40.5% | [4] 25.6% | [5] 16.9% | [6] 1.6%

CC12CCC3C(CC(N4CC4)C4(O)CC(O)CCC34C)C1CCC2=O (stereo unspecified)
inactive: [1] 15.6% | [2] -10.2% | [3] -3.85% | [4] 14.8% | [5] -8% | [6] -8%

CC(=O)OC1CC2(O)C(CCC3(C)C(c4ccc(=O)oc4)CCC32O)C2(C)CCC(O)C=C12 (stereo unspecified)
inactive: [1] 7.25% | [2] -11.4% | [3] -1.75% | [4] -1.75% | [5] -3.4% | [6] 14.8%

C[C@]12CC[C@H](OC(=O)Cc3ccc(N(CCCl)CCCl)cc3)CC1CC[C@@H]1C2CC[C@]2(C)NC(=O)CCC12 (stereo partly specified)
inactive: [1] 0.1% | [2] -5.65% | [3] 15.9% | [4] 15.2% | [5] 3.65% | [6] 18.1%

NC(CCSCCF)C(=O)O (stereo unspecified)
inactive: [1] 36.9% | [2] 8.6% | [3] 12.8% | [4] -2.65% | [5] 24.4% | [6] 35%

NC(N)=N/N=C1\C(=O)N(c2cccc([N+](=O)[O-])c2)C(=O)C1C(=O)Nc1cccc([N+](=O)[O-])c1 (stereo unspecified)
inactive: [1] -17.9% | [2] -22.4% | [3] -17.1% | [4] -29.6% | [5] 1.4% | [6] -14.5%

CC1(C)N=C(N)N=C(N)N1c1cccc(CCCCc2ccc(S(=O)(=O)F)c(Cl)c2)c1
active: [1] 99.5% | [2] 99.7% | [3] 99.5% | [4] 99.4% | [5] 99.3% | [6] 99.7%

CCc1c2c(c(C)n1C)C(c1ccccc1)=NCC(=O)N2
inactive: [1] 8.1% | [2] 21.1% | [3] 21.7% | [4] -7.1% | [5] 13.4% | [6] 3%

CCOP(=S)(OCC)OP(=S)(OCC)OCC
inactive: [1] -44.5% | [2] -50.4% | [3] -40.6% | [4] -13.9% | [5] -28.1% | [6] -42.1%

COc1cc(C2c3cc4c(cc3OC(O)C2C)OCO4)cc(OC)c1O (stereo unspecified)
inactive: [1] -13.2% | [2] -49.9% | [3] -23.9% | [4] 8.25% | [5] -2.9% | [6] -5.75%

CCCCCC(=O)C[n+]1ccccc1 (tested in a mixture with another compound)
inactive: [1] -11.7% | [2] -1.4% | [3] -20% | [4] -36% | [5] 24.4% | [6] -9.15%

CC1(C)c2ccccc2C(c2ccccc2)(c2ccccc2)[N+]1(C)C
inactive: [1] 63.4% | [2] 33.7% | [3] 52.2% | [4] 21.7% | [5] 22.2% | [6] 49%

CC(C)(C)P(O)(=S)c1ccccc1 (stereo unspecified) (tested in a mixture with another compound)
inactive: [1] 2.65% | [2] 2.1% | [3] 1.9% | [4] -34.2% | [5] -24.6% | [6] 5.35%

c1ccc2c(C3N4CCCN3CC4)c[nH]c2c1 (stereo unspecified)
inactive: [1] -0.2% | [2] -15.7% | [3] 8.7% | [4] 9.3% | [5] -4.2% | [6] 6.05%

N#CC(C#N)=Cc1ccccc1[N+](=O)[O-]
inactive: [1] 41.9% | [2] 17.2% | [3] 8.3% | [4] 25.6% | [5] 39.8% | [6] 29.7%

C/C=C/CC1(CC)C(=O)NC(=S)NC1=O
inactive: [1] 3.8% | [2] 7% | [3] 7.15% | [4] 9% | [5] 2.35% | [6] 13.6%

O=C(Cc1ccc(N(CCCl)CCCl)cc1)NC1CCCC1
inactive: [1] -0.05% | [2] -16.6% | [3] -13.9% | [4] -22.9% | [5] -2.3% | [6] 18.1%

CCN(CC)CCn1c(=O)c2ccccc2n(CCN(CC)CC)c1=O
inactive: [1] 19.6% | [2] 13.1% | [3] 22.5% | [4] 20.8% | [5] 12.7% | [6] 10.4%

OC1CN=C2c3ccccc3C(O)(c3ccc(Cl)cc3)N2C1 (stereo unspecified)
inactive: [1] 23.8% | [2] 22.1% | [3] 37.2% | [4] -1.9% | [5] 22.7% | [6] 37.5%

C=CCNC(=S)/N=C/c1c(O)[nH]c(=O)[nH]c1=O
inactive: [1] -64.8% | [2] -50.4% | [3] -44.9% | [4] -47% | [5] -15.8% | [6] -44.1%

CCC(C)C(=O)OC1CC2(C)C(c3ccoc3)OC(=O)CC23OC2(C)OC34C(OC(=O)C(C)C)C3(O)C(OC(=O)C5(C)OC5C)C5(C)CC3(O)C(C)(C5CC(=O)OC)C14O2 (stereo unspecified)
inactive: [1] 24.4% | [2] 19.1% | [3] 9.3% | [4] 26.9% | [5] 13.1% | [6] -24.3%

CNC1=C(N2CC2)C(=O)C(NC)=C(N2CC2)C1=O
inactive: [1] 7.7% | [2] 28.3% | [3] 17.9% | [4] 10.8% | [5] 13.8% | [6] 36.4%

O=NN1CCCCCCC1C(=O)O (stereo unspecified)
inactive: [1] 1.3% | [2] 6.55% | [3] -14.7% | [4] -22.8% | [5] 9.15% | [6] 19.5%

O=c1[nH]cnc2c1ncn2-c1ccc(N(CCCl)CCCl)cc1
inactive: [1] 4.3% | [2] 12.7% | [3] 16% | [4] -20.5% | [5] -12.2% | [6] 15.2%

CCOP(=O)(OCC)/C(C#N)=C/c1ccccc1
inactive: [1] 19.2% | [2] -23.1% | [3] -8.95% | [4] -33.8% | [5] -11.3% | [6] 19.6%

CCNP(=O)(OCC)OCC
inactive: [1] 9.9% | [2] -15.6% | [3] 12.2% | [4] 24.4% | [5] 7.6% | [6] 17.9%

O=C(Nc1ncn[nH]1)C(Cl)(Cl)Cl
inactive: [1] -4.1% | [2] -15.9% | [3] -7.15% | [4] -53% | [5] -2% | [6] -7.25%

CCCCP(CCCC)CCCC
inactive: [1] -10% | [2] 0.95% | [3] 4.15% | [4] 19.2% | [5] 51% | [6] 19.6%

CCCCOP(O)(=S)OCCCC.[Tb]
inactive: [1] -19% | [2] 14.6% | [3] -14.6% | [4] 29.1% | [5] -14.8% | [6] 17.9%

O=[N+]([O-])c1ccc2sc3ccccc3c2c1
inactive: [1] 63.1% | [2] 12.2% | [3] 26.3% | [4] 44% | [5] -3.35% | [6] 58.8%

CC(=O)C1(O)CCC2(O)C3(O)CC=C4CC(O)CCC4(C)C3CC(OC(=O)c3ccc(O)cc3)C12C (stereo unspecified)
inactive: [1] 8.5% | [2] 2.85% | [3] -12.8% | [4] -1.7% | [5] -1.6% | [6] -50.4%

O=[As](O)(O)c1cccc(O)c1
inactive: [1] -6.8% | [2] -7.25% | [3] -8.65% | [4] 3.7% | [5] 9.25% | [6] -16.1%

CC(=O)c1ccccc1N=Nc1ccc(N(CCCl)CCCl)cc1C
inactive: [1] 13.5% | [2] 19.7% | [3] 12.9% | [4] 0.95% | [5] 20.5% | [6] 31.4%

N#CC(OC1OC(C(=O)O)C(O)C(O)C1O)c1ccccc1 (stereo unspecified)
inactive: [1] 17.2% | [2] -14.5% | [3] -5.3% | [4] 3% | [5] 0.6% | [6] 2.25%

COC12CC3C4=CCOC5CC(=O)N6c7ccccc7C1(CCN2C4)C6C53 (stereo unspecified)
inactive: [1] 5.3% | [2] -23.8% | [3] 13.3% | [4] 16.9% | [5] 15.2% | [6] 15.4%

COc1ccc(O)c2c(=O)c3c(OC)cc4c(c3oc12)[C@@H]1C=CO[C@@H]1O4
inactive: [1] 16.6% | [2] -29.6% | [3] 17.5% | [4] -2.9% | [5] -9.65% | [6] 9.2%

[Fe+2].[c-]1[c-][c-][cH-][c-]1.[c-]1[c-][c-][cH-][c-]1.c1cc[c]([Pb]([c]2ccccc2)[c]2ccccc2)cc1
active: [2] 85% | [3] 83.9% | [5] 78.3% | [6] 87.8%
inactive: [1] 66.5% | [4] 65.5%

CCC1CN1CCC(=O)Nc1ccccc1 (stereo unspecified)
inactive: [1] -2.8% | [2] -13.1% | [3] -14.2% | [4] -35.2% | [5] -17.6% | [6] 6.3%

C=CCc1cc(OC)c2c(c1OC)OCO2
inactive: [1] 6.3% | [2] 8.95% | [3] -0.7% | [4] 2.05% | [5] -1.9% | [6] 7.05%
